Screen size: about 52,000 compounds; about 4,300 (8.3%) were called active. The full list was thinned out, with actives kept by preference. A number with no mark means an inactive call. Rule as the data show it: active = survival mostly below about 52% (no sharp cut-off); inactive = mostly above about 56%.
Test system: DeltatarO mutant
Experiment: growth inhibition of S. aureus wild type versus tarO mutant, primary screen, teichoic acid synthesis inhibitors, RN4220, OD600 (AID 463173)
Conditions: OD600, 18 h, active compounds read low, screened at 18.75 µg/mL (by protocol)

| Structure (SMILES) | survival |
| --- | --- |
| COc1cccc(N2C(=O)N(CC(=O)NCc3cccc(OC)c3OC)c3ccccc3S2(=O)=O)c1 | 95% |
| CCC(Oc1ccc(F)cc1)C(=O)Nc1nc(-c2ccc(F)cc2)ns1 (stereo unspecified) | -2% (active) |
| CCOC(=O)CC(=O)CSc1nc2ccsc2c(=O)n1Cc1ccccc1 | 118% |
| Cc1ccc(-n2c(=O)c3c(C)c(C(=O)N(C)C)sc3n(CC(=O)C(C)(C)C)c2=O)cc1C | 107% |
| O=[N+]([O-])c1cc(-c2nc(-c3ccccc3)no2)ccc1N1CCCC1 | 63% |
| O=C(COc1ccccc1Cl)Nc1cc(-c2ccccc2F)nn1-c1ccccc1 | 91% |
| Cn1nc(C(=O)NCc2ccc(Cl)cc2)c2c1-c1ccccc1SC2 | 78% |
| CCCc1cc(=O)n2[nH]c(NCc3c(F)cccc3Cl)nc2n1 | 86% |
| COc1ccc2oc(=O)c(-c3cn4c(n3)sc3cc(F)ccc34)cc2c1 | 76% |
| Cc1ccc(Cc2nc3ccccc3nc2SCC(=O)Nc2cccc(C(F)(F)F)c2)cc1 | 67% |
| CCCCN(CC)CCCNC(=O)c1cn(C)c(=O)c2c1c1ccccc1n2C | 139% |
| CCc1ccc(CNC(=O)C(C)n2ccc3cc(S(=O)(=O)N4CCCCCC4)ccc32)cc1 (stereo unspecified) | 94% |
| O=C(Nc1ccccc1Cl)N1CCc2ccccc2C1 | 91% |
| COc1ccc(C2=NC(c3ccncc3)=Nc3ccc(Br)cc3N2)cc1 | 82% |
| O=C(Nc1ccc(-c2nc3cc(Cl)ccc3o2)cc1)c1cc2ccccc2o1 | 52% |
| O=C(CSc1nnc(-c2ccccc2)o1)N1CCCc2ccccc21 | 80% |
| CCC(C)NC(=O)C1CCCN(S(=O)(=O)c2ccc(C)c(Cl)c2)C1 (stereo unspecified) | 94% |
| COc1cccc(OC)c1Cn1nnc2c(=O)[nH]c(C3CCN(C(=O)c4ccccc4)CC3)nc21 | 56% |
| O=C(NCCc1ccc(Cl)cc1)C1CCN(c2ncnc3c2nc2n3CCCCC2)CC1 | 89% |
| Cc1nnc(N2CCC(C(=O)N3CCCCC3)CC2)c2nn(-c3ccc(Cl)cc3)c(C)c12 | 95% |
| CCN(C(=O)Cn1c(=O)n(Cc2ccccc2)c(=O)c2c1c1cc(OC)ccc1n2C)c1ccccc1 | 84% |

| Structure (SMILES) | survival |
| --- | --- |
| Cc1nn(C)c2c1c(-c1ccccc1)cc(=O)n2Cc1ccccc1Cl | 88% |
| COc1ccc(NC(=O)CSc2oc(-c3ccc(F)cc3)nc2S(=O)(=O)c2ccc(C)cc2)c(OC)c1 | 61% |
| Cc1ccc(-c2noc(CSc3nnc(C)n3-c3ccc(C)cc3)n2)cc1 | 101% |
| O=C(Cn1c(=O)oc2cc(Cl)ccc21)Nc1cccc(C(F)(F)F)c1 | 89% |
| Cc1ccc2nc(/C(C#N)=C/c3cccc(Br)c3)[nH]c2c1 | 3% (active) |
| Cc1ccc2c(c1C)NC(C(=O)O)C1CC=CC21 (stereo unspecified) | 85% |
| Cc1ccc(NC(=O)c2nc(S(C)(=O)=O)ncc2N(Cc2ccco2)Cc2ccco2)cc1 | 44% |
| COC(=O)c1cccc2c1NC(c1cccnc1)C1CC=CC21 (stereo unspecified) | 101% |
| Cc1cc(C)cc(OCCOCCn2c(-c3ccc(Cl)cc3)nc3ccccc3c2=O)c1 | 43% (active) |
| CCN(CC)c1cc(C)c2cc(NC(=O)c3cccc(F)c3)ccc2n1 | 42% |
| CCc1nnc(NC(=O)CSc2nc3c([nH]c4ccccc43)c(=O)n2-c2ccc(F)cc2)s1 | 84% |
| CC(CNC(=O)c1csc2c1CCCCC2)c1ccccc1 (stereo unspecified) | -1% (active) |
| O=C(c1cc2ccccc2oc1=O)N(Cc1cccs1)Cc1cccs1 | 48% |
| COCCCn1c(=N)c(S(=O)(=O)c2ccccc2)cc2c(=O)n3cc(C)ccc3nc21 | 68% |
| Cc1ccc(C)c(N2CCN(C(c3ccccc3)c3nnc(-c4ccccc4F)o3)CC2)c1 (stereo unspecified) | 61% |
| CC1CCc2c(sc(NC(=S)NC(=O)c3ccn(C)n3)c2C(N)=O)C1 (stereo unspecified) | 99% |
| COc1cc(OC)cc(C(=O)N2CCN(C(=O)COc3ccccc3)CC2)c1 | 54% (active) |
| CSc1ncc(C(=O)NCc2ccc(F)cc2)c(-c2ccccc2)n1 | 95% |
| O=S(=O)(Nc1ccc2nc[nH]c2c1)c1ccccc1 | 95% |
| CCOc1ccc(OCC)c(Nc2nc3ccc(Cl)cc3n3cnnc23)c1 | 65% |
| COCCCNC(=O)CSc1nc2c(sc3ccccc32)c(=O)n1CCc1ccc(OC)c(OC)c1 | -4% (active) |

| Structure (SMILES) | survival |
| --- | --- |
| CCCCSCCCNC(=O)c1cn(C)c2ccc(S(=O)(=O)N3CCCCCC3)cc2c1=O | 63% |
| COc1cccc(CNC(=O)CSC2=Nc3ccccc3C3=NC(C)C(=O)N23)c1OC (stereo unspecified) | 124% |
| CCOc1ccc(NC(=O)c2cnn3c2NC(C)=C(C(=O)Nc2ccc(Cl)cc2)C3c2ccc(OC)c(OC)c2)cc1 (stereo unspecified) | 59% |
| Cc1cc(C)cc(-n2c(SCC(=O)Nc3ccccc3)nc3c(oc4ccccc43)c2=O)c1 | 101% |
| CCN(Cc1ccccc1)C(=O)Cn1c(=O)n(-c2ccc(Cl)cc2)c(=O)c2c(C)c(C)sc21 | 76% |
| CCCCN1C(=O)CN(C2CCCCCC2)C(=O)C1c1ccc(OCCC)c(OC)c1 (stereo unspecified) | 66% |
| CCc1ccccc1NC(=O)CSc1nnc(-c2ccccc2)c(-c2ccccc2)n1 | 88% |
| O=C(NCCn1cc(SCc2ccccc2)c2ccccc21)c1cccs1 | 54% (active) |
| CCOC(=O)Cn1c(=N)n(CCOc2ccc(OC)cc2)c2ccccc21 | 43% (active) |
| O=C(CNS(=O)(=O)c1cccs1)N1CCN(c2ccccc2F)CC1 | 51% |
| CCSc1ncc(Cl)c(C(=O)N(Cc2ccccc2)c2ccc(OC)cc2)n1 | 100% |
| Cc1cccc(C)c1OCc1cc(=O)n2c3c(sc2n1)CCCC3 | -17% (active) |
| NC(=O)CSc1nc2cc3c(cc2c(=O)n1CCCCCC(=O)NCc1ccc2c(c1)OCO2)OCO3 | 81% |
| COc1ccc(-c2cc(C(F)(F)F)nc(-n3nc(C(F)(F)F)cc3C)n2)cc1 | 16% (active) |
| O=C1CS/C(=N/c2nc(-c3ccccc3)cs2)N1 | 83% |
| CCCCOc1ccc(CNC(=O)C2COc3ccc(OC)cc3C2)cc1 (stereo unspecified) | 94% |
| CCC1Oc2ccc(C)cc2N(CC(=O)NCc2ccc(OC)cc2)C1=O (stereo unspecified) | 39% (active) |
| Clc1ccc(Nc2c(-c3ccccc3Cl)nc3ccc(Cl)cn23)cc1 | 45% |
| Cc1ccc(S(=O)(=O)c2cnc(SC(C)C(=O)Nc3ccccc3)[nH]c2=O)cc1 (stereo unspecified) | 71% |
